Measured values from PubChem BioAssay (NCATS).
Inconclusive results are not listed. Activity calls are given as the source filed them. The call rests on the fitted dose curve; in most records, active means well fitted curve in the direction sought with a large enough effect; inconclusive means small, poorly fitted or top-dose-only effect, or another doubt; inactive means no such curve, though single readings can be large; an effect the other way counts as inactive or inconclusive.

How the values were obtained:
[1] = qHTS of pediatric cancer cell lines to identify multiple opportunities for drug repurposing: Primary screen for DAOY cells (AID 1347090); further: nearly all actives have a fitted effect of over 55% in size
Procedure, shortened: (§1)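 Eight- or eleven-point concentration series, 48 h treatment at 37 degrees C in growth media; readout CellTiter-Glo luminescence. Potency and efficacy were taken from the concentration-response curves.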

[2] = qHTS of pediatric cancer cell lines to identify multiple opportunities for drug repurposing: Primary screen for SJ-GBM2 cells (AID 1347091)
Procedure, shortened: as §1

[3] = qHTS of pediatric cancer cell lines to identify multiple opportunities for drug repurposing: Primary screen for A673 cells (AID 1347092); further: nearly all actives have a fitted effect of over 45% in size
Procedure, shortened: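 A673 cells (500-1,000 cells/well) were treated 48 hours at 37 degrees C with compounds at 11-point (0.78 nM to 46 µM) or 8-point (0.59 nM to 46 µM) dilutions. Viability read by CellTiter-Glo luminescence; concentration-response curves fitted.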

[4] = qHTS of pediatric cancer cell lines to identify multiple opportunities for drug repurposing: Primary screen for SK-N-MC cells (AID 1347093)
Procedure, shortened: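 Metabolically active cells were quantified by ATP-dependent luminescence (CellTiter-Glo, 15 min at room temperature) following 48 h treatment. Cells had been plated at 500-1,000 per well and settled for 5 h beforehand.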

[5] = qHTS of pediatric cancer cell lines to identify multiple opportunities for drug repurposing: Primary screen for BT-37 cells (AID 1347094)
Procedure, shortened: (§2)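 Luminescence from CellTiter-Glo served as readout of metabolically active cells after 48 h compound exposure. Titrations: MIPE 11-point, from 0.78 nM; NPC 8-point, from 0.59 nM (final). Concentration-response curves came straight from the primary screen.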

[6] = qHTS of pediatric cancer cell lines to identify multiple opportunities for drug repurposing: Primary screen for NB-EBc1 cells (AID 1347095)
Procedure, shortened: as §2

[7] = qHTS of pediatric cancer cell lines to identify multiple opportunities for drug repurposing: Primary screen for U-2 OS cells (AID 1347096); further: nearly all actives have a fitted effect of over 50% in size
Procedure, shortened: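 Cells (500-1,000/well) in growth media were settled 5 h at 37 degrees C, then given compounds for 48 h. Viability was read as CellTiter-Glo luminescence. Primary runs used MIPE at 11 points (0.78 nM-46 µM) and NPC at 8 points (0.59 nM-46 µM); follow-ups used 11 points.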

[8] = qHTS of pediatric cancer cell lines to identify multiple opportunities for drug repurposing: Primary screen for Saos-2 cells (AID 1347097); further: nearly all actives have a fitted effect of over 40% in size
Procedure, shortened: as §2

[9] = qHTS of pediatric cancer cell lines to identify multiple opportunities for drug repurposing: Primary screen for SK-N-SH cells (AID 1347098); further: nearly all actives have a fitted effect of over 65% in size
Procedure, shortened: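 Cells (500-1,000/well) rested 5 h, then received compounds for 48 h; metabolically active cells were measured by CellTiter-Glo luminescence. Final concentrations spanned up to 46 µM (MIPE, 11-point) or 0.59 nM-46 µM (NPC, 8-point) in primary screens, 11-point in follow-ups.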

[10] = qHTS of pediatric cancer cell lines to identify multiple opportunities for drug repurposing: Primary screen for NB1643 cells (AID 1347099); further: nearly all actives have a fitted effect of over 50% in size
Procedure, shortened: as §2

Measured: Potency
Potency means the concentration at half of the fitted maximal effect.

CN1C(=O)C(Cc2c[nH]c3ccccc23)NC1=S (stereo unspecified)
not listed: [10]
inactive: all other assays above

CC[C@H]1OC(=O)[C@H](C)[C@@H](O[C@H]2C[C@@](C)(OC)[C@@H](O)[C@H](C)O2)[C@H](C)[C@@H](O[C@@H]2O[C@H](C)C[C@H](N(C)C)[C@H]2O)[C@](C)(O)C[C@H](C)C(=NOCOCCOC)[C@H](C)[C@@H](O)[C@]1(C)O
active: [4] 16.6 µM | [9] 30.4 µM
not listed: [10]
inactive: all other assays above

CON(C)C(=O)N1N=C(c2cc(F)ccc2F)S[C@]1(CCCN)c1ccccc1
active: [1] 0.0015 µM | [2] 0.001 µM | [3] 0.001 µM | [4] 0.001 µM | [6] 0.001 µM | [8] 0.001 µM
inactive: [5] | [7] | [10]

CO[C@H]1/C=C\O[C@@]2(C)Oc3c(C)c(O)c4c(O)c(c(C=NN5CCN(C6CCCC6)CC5)c(O)c4c3C2=O)NC(=O)C(C)=CC=C[C@H](C)[C@H](O)[C@@H](C)[C@@H](O)[C@@H](C)[C@H](OC(C)=O)[C@H]1C
inactive: [2]
active: [1] 0.296 µM | [3] 0.0296 µM | [4] 0.0059 µM | [5] 0.001 µM | [6] 0.001 µM | [7] 2.35 µM | [8] 0.0935 µM | [9] 0.0961 µM | [10] 0.0105 µM

Nc1ccc(-c2ccc3ncc4ccc(=O)n(-c5cccc(C(F)(F)F)c5)c4c3c2)cn1
active: [1] 0.0074 µM | [2] 0.003 µM | [3] 0.003 µM | [4] 0.0001 µM | [5] 0.0109 µM | [6] 0.0118 µM | [7] 1.48 µM | [8] 0.148 µM | [10] 0.418 µM

Clc1ccc(C2(c3ccc(-c4cn[nH]c4)cc3)CCNCC2)cc1
active: [1] 23.5 µM | [2] 5.26 µM | [3] 18.7 µM | [4] 6.62 µM | [6] 16.6 µM | [8] 4.18 µM | [9] 24.1 µM
inactive: [5] | [7]

CC=C1C2C=C(C)CC1(N)c1ccc(=O)[nH]c1C2 (stereo unspecified)
not listed: [10]
inactive: all other assays above

CC(=O)N1CCN(c2ccc(OCc3nn(C)c(C)c3-c3cccc4c(CCCOc5cc(C)c(Cl)c(C)c5)c(C(=O)O)n(Cc5cccnc5)c34)cc2)CC1
inactive: [7]
active: [1] 18.7 µM | [2] 23.5 µM | [3] 14.8 µM | [4] 4.18 µM | [5] 24.3 µM | [6] 14.8 µM | [8] 18.7 µM

NC(=O)c1noc([C@H](CCCC2CCCCC2)CC(=O)NO)n1
active: [1] 14.8 µM | [2] 18.7 µM | [3] 9.35 µM | [4] 7.43 µM | [5] 21.7 µM | [6] 20.9 µM
inactive: [7]

Nc1nc(Cl)nc2c1ncn2[C@@H]1O[C@H](CO)[C@@H](O)[C@H]1F
active: [1] 0.0372 µM | [2] 0.001 µM | [3] 0.0296 µM | [4] 0.001 µM | [5] 0.0485 µM | [6] 0.001 µM | [10] 3.72 µM
inactive: [7]

CCNC(=O)[C@H]1O[C@@H](n2cnc3c(N)nc(NCCc4ccc(CCC(=O)O)cc4)nc32)[C@H](O)[C@H]1O
not listed: [8]
inactive: all other assays above

CS(=O)(=O)c1ccc(C2=C(c3ccccc3)C(=O)OC2)cc1
not listed: [9]
inactive: all other assays above

O=C(O)C1=CO[C@@H](O[C@@H]2O[C@H](CO)[C@H](O)[C@H](O)[C@H]2O)[C@@H]2C(CO)=CC[C@H]12
active: [9] 21.5 µM
not listed: [8] | [10]
inactive: all other assays above

Cc1[nH]c(C=C2C(=O)Nc3ccc(S(=O)(=O)N(C)c4cccc(Cl)c4)cc32)c(C)c1C(=O)N1CCN(C)CC1
active: [1] 23.5 µM | [2] 2.09 µM | [3] 23.5 µM | [4] 11.8 µM | [5] 24.3 µM | [6] 14.8 µM | [7] 18.7 µM | [8] 18.7 µM | [9] 30.4 µM | [10] 18.7 µM

NCC1CCC(C(=O)O)CC1 (stereo unspecified)
not listed: [8] | [10]
inactive: all other assays above
